Measurements taken from PubChem BioAssay AID602468 (The Scripps Research Institute Molecular Screening Center, 2012).
Calls of active or inactive are those of the source. The rule behind the calls is not given here.

System: Neuro-2A
Test: selectivity across cysteine-reactive proteome – gel-based competitive ABPP, fluorescence, MBM, Neuro-2A, selectivity assay for PME-1 inhibitor project, late-stage follow-up (AID 602468)
Conditions: MBM or Neuro-2A, in situ; series mostly up to 0.25 µM

Q: How did the outcome turn out when `CC[C@@]1(c2ccc(C)cc2)C(=O)N(C(=O)OC(C)C)N1C(=O)OC(C)C` was run?
A: inactive
